# PubChem BioAssay (EPA / NIEHS)
# Active and inactive are the calls of the source. How the source made its calls: active means hit-call score of the fitted dose curve at least 0.9, where 1 is the maximum; inactive means score below 0.9.
# Key:
# [1] = CEETOX_H295R_PROG: CeeTox H295R High-throughput Steroidogenesis Assay for Progesterone (PROG) (AID 2283442); details: actives raise or lower the signal
# In short: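 H295R adrenal cells prestimulated 48 h with 10 uM forskolin, then exposed 48 h to test chemical in 0.1% DMSO. Progesterone in medium quantified by HPLC-MS/MS after MTBE extraction; viability checked by MTT in same wells.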
# [2] = read-out: Fatty acid synthase (Homo sapiens) (UniProt P49327); test: LTEA_HepaRG_FASN: Life Technologies and Expression Analysis (LTEA) Assay for Fatty Acid Synthase (FASN) using HepaRG (AID 2283448); details: mRNA level, 48 h; actives raise or lower the signal
# In short: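 Differentiated human HepaRG cells were exposed for 48 h in serum-free induction medium to eight half-log concentrations up to 100 uM in 0.5% DMSO, in duplicate. FASN mRNA was quantified by TaqMan qRT-PCR, normalized to ACTB/GAPDH/POLR2A, and fitted bidirectionally against DMSO.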
# [3] = read-out: Cyclin D2 (CCND2), CCND2 (gene 894); test: LTEA_HepaRG_CCND2: Life Technologies and Expression Analysis (LTEA) Assay for Cyclin D2 (CCND2) using HepaRG (AID 2283449); details: mRNA level, 48 h; actives raise or lower the signal
# In short: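 Read-out is CCND2 mRNA level measured by qRT-PCR in human HepaRG liver cells and normalised to three housekeeping genes. Chemicals were applied for 48 h at up to 100 uM, with gain or loss fitted relative to 0.5% DMSO.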
# [4] = read-out: Cyclin Dependent Kinase Inhibitor 1A (CDKN1A), CDKN1A (gene 1026); test: LTEA_HepaRG_CDKN1A: Life Technologies and Expression Analysis (LTEA) Assay for Cyclin Dependent Kinase Inhibitor 1A (CDKN1A) using HepaRG (AID 2283450); details: mRNA level, 48 h; actives raise or lower the signal
# In short: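 Differentiated HepaRG cells in serum-free induction medium, exposed 48 h in duplicate to eight half-log concentrations up to 100 uM in 0.5% DMSO. mRNA measured by TaqMan qRT-PCR, normalized to ACTB, GAPDH, POLR2A; bidirectional fit versus DMSO.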
# [5] = read-out: Cyclin D1 (CCND1), CCND1 (gene 595); test: LTEA_HepaRG_CCND1: Life Technologies and Expression Analysis (LTEA) Assay for Cyclin D1 (CCND1) using HepaRG (AID 2283451); details: mRNA level, 48 h; actives raise or lower the signal;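 further: TaqMan qRT-PCR transcript level normalised to ACTB GAPDH and POLR2A housekeeping genes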
# In short: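 Differentiated HepaRG cells exposed 48 h in serum-free induction medium to eight half-log concentrations from 100 uM top, 0.5% DMSO, duplicates. CCND1 mRNA measured by Fluidigm TaqMan qRT-PCR, normalised to ACTB, GAPDH, POLR2A; bidirectional fit.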
# [6] = read-out: catalase (CAT), CAT (gene 847); test: LTEA_HepaRG_CAT: Life Technologies and Expression Analysis (LTEA) Assay for catalase (CAT) using HepaRG (AID 2283452); details: mRNA level, 48 h; actives raise or lower the signal;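 further: TaqMan qRT-PCR signal normalized to ACTB GAPDH and POLR2A housekeeping genes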
# In short: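 Expression of CAT was quantified by TaqMan qRT-PCR with ACTB/GAPDH/POLR2A normalization after 48 h chemical exposure of HepaRG. Eight-point half-log series, top 100 uM, in 0.5% DMSO; gain or loss fitted against vehicle.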
# [7] = read-out: flavin-containing dimethylaniline monooxygenases 3 (FMO3), FMO3 (gene 2328); test: LTEA_HepaRG_FMO3: Life Technologies and Expression Analysis (LTEA) Assay for flavin-containing dimethylaniline monooxygenases 3 (FMO3) using HepaRG (AID 2283453); details: mRNA level, 48 h; actives raise or lower the signal;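 further: FMO3 transcript by TaqMan qRT-PCR normalized to ACTB GAPDH and POLR2A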
# In short: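 HepaRG, 48 h exposure, 8-pt half-log series from 100 uM, 0.5% DMSO vehicle, duplicates; FMO3 transcript by Fluidigm TaqMan qRT-PCR, housekeeping-normalized; gain/loss fit vs DMSO.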
# [8] = read-out: Cytochrome P450 (CYP1A1), CYP1A1 (gene 1543); test: LTEA_HepaRG_CYP1A1: Life Technologies and Expression Analysis (LTEA) Assay for Cytochrome P450 (CYP1A1) using HepaRG (AID 2283454); details: mRNA level, 48 h; actives raise or lower the signal
# In short: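 Differentiated human HepaRG cells, after 48 h plating, exposed in duplicate for 48 h in serum-free induction medium to 8 half-log concentrations up to 100 uM in 0.5% DMSO. CYP1A1 mRNA by qRT-PCR, normalized to ACTB/GAPDH/POLR2A; bidirectional fit versus DMSO.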
# [9] = read-out: CFLAR gene, CFLAR (gene 8837); test: LTEA_HepaRG_CFLAR: Life Technologies and Expression Analysis (LTEA) Assay for CFLAR gene using HepaRG (AID 2283455); details: mRNA level, 48 h; actives raise or lower the signal
# In short: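 HepaRG, 48 h exposure, 8-pt conc-response (100 uM top, half-log), 0.5% DMSO vehicle, duplicates. CFLAR expression by qRT-PCR; ACTB/GAPDH/POLR2A normalization; gain or loss fit vs DMSO baseline.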
# [10] = read-out: Forkhead box O1 (FOXO1), FOXO1 (gene 2308); test: LTEA_HepaRG_FOXO1: Life Technologies and Expression Analysis (LTEA) Assay for Forkhead box O1 (FOXO1) using HepaRG (AID 2283456); details: mRNA level, 48 h; actives raise or lower the signal
# In short: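 Readout is FOXO1 transcript level by multiplexed qRT-PCR against three housekeeping genes, curve-fitted in both directions relative to 0.5% DMSO vehicle. Human HepaRG cultures received chemicals for 48 h, up to 100 uM in half-log steps.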
# [11] = read-out: Forkhead box O3 (FOXO3), FOXO3 (gene 2309); test: LTEA_HepaRG_FOXO3: Life Technologies and Expression Analysis (LTEA) Assay for Forkhead box O3 (FOXO3) using HepaRG (AID 2283459); details: mRNA level, 48 h; actives raise or lower the signal
# In short: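 HepaRG, 48 h post-dose; 8 conc., half-log from 100 uM, 0.5% DMSO, duplicates; serum-free induction medium. Readout: FOXO3 mRNA, TaqMan qRT-PCR, housekeeping-normalized. Bidirectional curve fit vs DMSO baseline.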
# [12] = read-out: ABC Transporter (ABCB1), ABCB1 (gene 5243); test: LTEA_HepaRG_ABCB1: Life Technologies and Expression Analysis (LTEA) Assay for ABC Transporter (ABCB1) using HepaRG (AID 2283460); details: mRNA level, 48 h; actives raise or lower the signal
# In short: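 Expression of ABCB1 was quantified by qRT-PCR against three housekeeping genes after human HepaRG cultures received test chemicals for 48 hours. Concentrations spanned eight half-log steps topping at 100 uM in 0.5% DMSO; gain or loss of signal was fitted relative to vehicle.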
# [13] = read-out: growth arrest and DNA damage 45 (GADD45B), GADD45B (gene 4616); test: LTEA_HepaRG_GADD45B: Life Technologies and Expression Analysis (LTEA) Assay for growth arrest and DNA damage 45 (GADD45B) using HepaRG (AID 2283461); details: mRNA level, 48 h; actives raise or lower the signal
# In short: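 Differentiated human HepaRG cells in serum-free induction medium exposed 48 h in duplicate to eight concentrations, top 100 uM, half-log steps, 0.5% DMSO. GADD45B mRNA by TaqMan qRT-PCR, normalized to ACTB, GAPDH, POLR2A; bidirectional fit versus DMSO.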
# [14] = read-out: ABC Transporter (ABCC3), ABCC3 (gene 8714); test: LTEA_HepaRG_ABCC3: Life Technologies and Expression Analysis (LTEA) Assay for ABC Transporter (ABCC3) using HepaRG (AID 2283462); details: mRNA level, 48 h; actives raise or lower the signal
# In short: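 Differentiated human HepaRG cells exposed 48 h in serum-free induction medium, 0.5% DMSO vehicle, 8-point half-log series to 100 uM in duplicate. ABCC3 mRNA by qRT-PCR, normalised to ACTB, GAPDH, POLR2A; bidirectional fit vs DMSO.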
# [15] = read-out: ABC Transporter (ABCB11), ABCB11 (gene 8647); test: LTEA_HepaRG_ABCB11: Life Technologies and Expression Analysis (LTEA) Assay for ABC Transporter (ABCB11) using HepaRG (AID 2283463); details: mRNA level, 48 h; actives raise or lower the signal
# In short: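 ABCB11 transcript levels are read by Fluidigm TaqMan qRT-PCR after 48 h chemical treatment of human HepaRG cells. Concentrations span 100 uM downward in half-log steps with 0.5% DMSO; gain or loss is fitted against DMSO controls.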
# [16] = read-out: ABC Transporter (ABCC2), ABCC2 (gene 1244); test: LTEA_HepaRG_ABCC2: Life Technologies and Expression Analysis (LTEA) Assay for ABC Transporter (ABCC2) using HepaRG (AID 2283464); details: mRNA level, 48 h; actives raise or lower the signal
# In short: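 Differentiated HepaRG cells in serum-free induction medium exposed 48 h to eight half-log concentrations up to 100 uM, 0.5% DMSO, in duplicate. ABCC2 mRNA measured by qRT-PCR (TaqMan, Fluidigm), normalized to ACTB, GAPDH and POLR2A. Fitted in both directions against DMSO.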
# [17] = read-out: Broad substrate specificity ATP-binding cassette transporter ABCG2 (Homo sapiens) (UniProt Q9UNQ0); test: LTEA_HepaRG_ABCG2: Life Technologies and Expression Analysis (LTEA) Assay for ABC Transporter (ABCG2) using HepaRG (AID 2283465); details: mRNA level, 48 h; actives raise or lower the signal
# In short: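 Read-out is ABCG2 mRNA induction or loss quantified by qRT-PCR after 48 h chemical treatment of human HepaRG cells, normalized to three housekeeping genes. Concentrations reached 100 uM top in half-log steps; fitting was bidirectional against 0.5% DMSO.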
# [18] = read-out: Tumor necrosis factor receptor superfamily member 6 (Homo sapiens) (UniProt P25445); test: LTEA_HepaRG_FAS: Life Technologies and Expression Analysis (LTEA) Assay for Fas cell surface death receptor (FAS) using HepaRG (AID 2283447); details: mRNA level, 48 h; actives raise or lower the signal
# In short: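 FAS transcript level was measured by TaqMan qRT-PCR against three housekeeping genes after 48 h chemical exposure. Cells were HepaRG, 0.5% DMSO vehicle, with a top concentration of 100 uM and half-log dilutions over eight points, in duplicate.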
# [19] = read-out: growth arrest and DNA damage 45 (GADD45A), GADD45A (gene 1647); test: LTEA_HepaRG_GADD45A: Life Technologies and Expression Analysis (LTEA) Assay for growth arrest and DNA damage 45 (GADD45A) using HepaRG (AID 2283458); details: mRNA level, 48 h; actives raise or lower the signal
# In short: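 Differentiated HepaRG cells were exposed in duplicate for 48 h in serum-free induction medium to 8-point half-log concentrations up to 100 uM in 0.5% DMSO. GADD45A mRNA was measured by TaqMan qRT-PCR, normalized to ACTB, GAPDH and POLR2A, with bidirectional fitting versus DMSO.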
# Sequence of Fatty acid synthase (Homo sapiens) (P49327 whole entry, looked up): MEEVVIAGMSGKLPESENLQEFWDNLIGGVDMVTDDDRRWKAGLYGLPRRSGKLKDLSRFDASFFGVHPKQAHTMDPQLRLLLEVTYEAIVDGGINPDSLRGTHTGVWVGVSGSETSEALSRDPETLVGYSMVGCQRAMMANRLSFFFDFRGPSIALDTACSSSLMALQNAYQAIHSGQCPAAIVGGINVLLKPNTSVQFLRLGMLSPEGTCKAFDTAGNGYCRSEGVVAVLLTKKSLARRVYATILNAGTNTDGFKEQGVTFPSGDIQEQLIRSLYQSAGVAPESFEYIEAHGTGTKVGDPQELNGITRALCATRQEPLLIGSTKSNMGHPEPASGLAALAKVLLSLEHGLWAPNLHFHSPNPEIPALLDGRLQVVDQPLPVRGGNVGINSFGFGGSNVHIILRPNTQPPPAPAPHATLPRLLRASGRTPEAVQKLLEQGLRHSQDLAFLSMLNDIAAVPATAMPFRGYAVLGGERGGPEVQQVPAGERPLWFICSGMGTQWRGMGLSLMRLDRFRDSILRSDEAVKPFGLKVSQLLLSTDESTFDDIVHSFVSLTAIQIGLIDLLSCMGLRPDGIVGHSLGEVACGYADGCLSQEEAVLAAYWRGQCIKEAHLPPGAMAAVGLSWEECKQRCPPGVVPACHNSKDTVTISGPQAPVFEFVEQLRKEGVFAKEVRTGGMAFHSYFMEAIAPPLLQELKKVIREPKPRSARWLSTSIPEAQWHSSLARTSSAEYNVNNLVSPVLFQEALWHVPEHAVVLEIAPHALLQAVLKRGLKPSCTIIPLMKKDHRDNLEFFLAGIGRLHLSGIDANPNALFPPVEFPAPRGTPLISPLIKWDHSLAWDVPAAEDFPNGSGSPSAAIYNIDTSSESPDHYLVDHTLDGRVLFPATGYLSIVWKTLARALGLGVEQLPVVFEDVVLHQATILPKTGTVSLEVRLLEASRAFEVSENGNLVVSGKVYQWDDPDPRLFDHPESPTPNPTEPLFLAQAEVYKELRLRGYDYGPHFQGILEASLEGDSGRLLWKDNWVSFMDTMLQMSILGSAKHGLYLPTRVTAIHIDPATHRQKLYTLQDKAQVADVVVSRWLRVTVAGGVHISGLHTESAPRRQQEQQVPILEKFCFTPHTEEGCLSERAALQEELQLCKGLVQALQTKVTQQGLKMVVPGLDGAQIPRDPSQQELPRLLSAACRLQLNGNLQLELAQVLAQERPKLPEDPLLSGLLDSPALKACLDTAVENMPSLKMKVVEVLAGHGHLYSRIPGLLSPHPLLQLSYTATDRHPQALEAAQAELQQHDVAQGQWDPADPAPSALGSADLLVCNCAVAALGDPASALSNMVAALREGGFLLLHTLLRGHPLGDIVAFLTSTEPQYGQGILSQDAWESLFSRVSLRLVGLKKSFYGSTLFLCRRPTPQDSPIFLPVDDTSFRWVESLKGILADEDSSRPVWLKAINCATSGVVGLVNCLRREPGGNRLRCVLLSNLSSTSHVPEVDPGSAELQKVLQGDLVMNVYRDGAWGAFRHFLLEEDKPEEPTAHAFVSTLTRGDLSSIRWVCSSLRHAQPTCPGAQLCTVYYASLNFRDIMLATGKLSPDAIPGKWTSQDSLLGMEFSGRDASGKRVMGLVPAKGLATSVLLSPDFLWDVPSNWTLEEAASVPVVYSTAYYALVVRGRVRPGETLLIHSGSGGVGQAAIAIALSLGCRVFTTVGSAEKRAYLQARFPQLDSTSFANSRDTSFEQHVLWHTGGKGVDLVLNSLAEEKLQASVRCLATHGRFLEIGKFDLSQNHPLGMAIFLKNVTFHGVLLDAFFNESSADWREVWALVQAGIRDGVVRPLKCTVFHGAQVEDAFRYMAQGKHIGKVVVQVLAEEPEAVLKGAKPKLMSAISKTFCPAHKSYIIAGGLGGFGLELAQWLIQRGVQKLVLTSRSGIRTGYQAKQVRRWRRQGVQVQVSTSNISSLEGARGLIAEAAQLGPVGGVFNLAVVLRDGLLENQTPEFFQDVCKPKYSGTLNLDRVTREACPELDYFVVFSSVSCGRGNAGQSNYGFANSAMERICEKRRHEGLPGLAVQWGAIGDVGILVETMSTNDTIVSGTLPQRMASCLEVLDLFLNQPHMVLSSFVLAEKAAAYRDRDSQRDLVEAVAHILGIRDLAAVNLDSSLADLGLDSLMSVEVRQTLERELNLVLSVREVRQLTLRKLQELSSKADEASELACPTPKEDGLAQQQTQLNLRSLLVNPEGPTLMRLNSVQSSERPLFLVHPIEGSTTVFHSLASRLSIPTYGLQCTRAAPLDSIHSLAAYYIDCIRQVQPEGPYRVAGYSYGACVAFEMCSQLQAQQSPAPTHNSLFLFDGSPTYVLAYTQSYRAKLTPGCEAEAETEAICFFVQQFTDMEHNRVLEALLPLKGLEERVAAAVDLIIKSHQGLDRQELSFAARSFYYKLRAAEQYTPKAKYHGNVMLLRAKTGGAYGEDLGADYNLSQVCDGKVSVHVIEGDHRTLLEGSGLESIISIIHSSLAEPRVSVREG
# Sequence of Broad substrate specificity ATP-binding cassette transporter ABCG2 (Homo sapiens) (Q9UNQ0 whole entry, looked up): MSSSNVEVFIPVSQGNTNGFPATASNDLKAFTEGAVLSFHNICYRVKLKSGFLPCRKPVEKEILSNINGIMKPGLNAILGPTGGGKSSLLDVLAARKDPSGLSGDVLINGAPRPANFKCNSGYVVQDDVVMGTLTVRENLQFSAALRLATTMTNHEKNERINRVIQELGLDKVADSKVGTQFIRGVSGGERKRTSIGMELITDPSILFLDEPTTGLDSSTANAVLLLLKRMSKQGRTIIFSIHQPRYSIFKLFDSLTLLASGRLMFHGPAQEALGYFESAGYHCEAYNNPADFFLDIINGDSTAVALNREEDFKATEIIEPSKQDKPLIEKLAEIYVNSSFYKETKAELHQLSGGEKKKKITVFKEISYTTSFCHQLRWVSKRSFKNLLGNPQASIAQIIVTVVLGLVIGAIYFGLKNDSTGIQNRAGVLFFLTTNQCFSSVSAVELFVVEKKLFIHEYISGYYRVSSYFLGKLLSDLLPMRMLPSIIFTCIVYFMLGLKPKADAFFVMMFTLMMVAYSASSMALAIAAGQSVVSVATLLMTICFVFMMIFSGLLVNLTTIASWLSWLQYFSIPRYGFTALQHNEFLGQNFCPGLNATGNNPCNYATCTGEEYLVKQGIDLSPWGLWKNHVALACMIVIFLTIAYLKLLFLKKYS
smiles,measurement,setting,value
CCOC(=O)[C@]1(c2ccccc2)Oc2ccccc2[C@@H]1N,outcome,[1],inactive
same,AC50,[2],41.6 µM (active)
same,outcome,[3],inactive
same,AC50,[4],78.3 µM (active)
same,AC50,[5],77.5 µM (active)
same,AC50,[6],88.2 µM (active)
same,AC50,[7],78.6 µM (active)
same,AC50,[8],13 µM (active)
same,outcome,[9],inactive
same,AC50,[10],83.3 µM (active)
same,outcome,[11],inactive
same,outcome,[12],inactive
same,AC50,[13],76.8 µM (active)
same,outcome,[14],inactive
same,AC50,[15],78.7 µM (active)
same,AC50,[16],82.2 µM (active)
same,AC50,[17],50 µM (active)
O=C(N[C@H](c1ccccc1)[C@@H]1CN2CCC1CC2)c1c(Cl)ccc(C(F)(F)F)c1Cl,outcome,[18],inactive
same,AC50,[2],76.8 µM (active)
same,outcome,[3],inactive
same,outcome,[4],inactive
same,AC50,[5],74.2 µM (active)
same,AC50,[6],68.5 µM (active)
same,AC50,[7],65.9 µM (active)
same,AC50,[8],11 µM (active)
same,AC50,[9],82.4 µM (active)
same,AC50,[10],74.5 µM (active)
same,AC50,[19],46.2 µM (active)
same,outcome,[11],inactive
same,AC50,[12],13.5 µM (active)
same,AC50,[13],46.2 µM (active)
same,AC50,[14],36.3 µM (active)
same,AC50,[16],71.8 µM (active)
same,outcome,[17],inactive
